Among the data in PubChem BioAssay AID1159580 (chemical genetic matrix, 2015) are normalized growth values, retold here.

The whole screen tested about 5,500 compounds, of which about 2,000 (36%) were called active. Not shown: some 18% with an inconclusive outcome. The list shows a part of the results. A number with no mark means an inactive call. Cut-off read from the data, not from the text of the source: active = normalized growth mostly below about 0.91 (no sharp cut-off); inconclusive = no clear call, values can overlap the other calls; inactive = mostly above about 0.92.

This test in a line: chemical genetic growth profiling, strain panel (AID 1159580).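 Note: tested at 20 µM; growth read once vehicle control cultures reached saturation at 30 °C; 1 = growth at the plate median or of vehicle wells; lower values mean less growth of the strain.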 The conditions noted are these: growth OD.
The mark [1] stands for this setting: S. cerevisiae deletion strains, locus YAL040C, strain CLN3, active compounds read low.
[2] abbreviates: S. cerevisiae deletion strains, locus YER002W, strain NOP16, active compounds read low.
Where [3] appears, read: S. cerevisiae deletion strains, locus YGR078C, strain PAC10, active compounds read low.
Setting [4] is: S. cerevisiae deletion strains, locus YMR307W, strain GAS1, active compounds read low.
Setting [5] is: S. cerevisiae deletion strains, locus YNL153C, strain GIM3, active compounds read low.
[6] abbreviates: S. cerevisiae deletion strains, locus YNL175C, strain NOP13, active compounds read low.
Setting [7] is: S. cerevisiae deletion strains, locus YNL197C, strain WHI3, active compounds read low.
The mark [8] stands for this setting: S. cerevisiae deletion strains, locus YNL224C, strain SQS1, active compounds read low.
The mark [9] stands for this setting: S. cerevisiae deletion strains, locus YOR083W, strain WHI5 (second series), active compounds read low.
The mark [10] stands for this setting: S. cerevisiae deletion strains, locus YPL055C, strain LGE1, active compounds read low.
The mark [11] stands for this setting: S. cerevisiae deletion strains, locus YPL241C, strain CIN2, active compounds read low.
Setting [12] is: S. cerevisiae deletion strains, locus YAL013W, strain DEP1, active compounds read low.
Where [13] appears, read: S. cerevisiae deletion strains, locus YMR263W, strain SAP30, active compounds read low.
[14] abbreviates: S. cerevisiae deletion strains, locus YHR030C, strain SLT2, active compounds read low.
[15] abbreviates: S. cerevisiae deletion strains, locus YHR079C, strain IRE1, active compounds read low.
Where [16] appears, read: S. cerevisiae deletion strains, locus YJL095W, strain BCK1, active compounds read low.
The mark [17] stands for this setting: S. cerevisiae deletion strains, locus YJR066W, strain TOR1, active compounds read low.
Where [18] appears, read: S. cerevisiae deletion strains, locus YLR113W, strain HOG1, active compounds read low.
Where [19] appears, read: S. cerevisiae deletion strains, locus YNL183C, strain NPR1, active compounds read low.
The mark [20] stands for this setting: S. cerevisiae deletion strains, locus YOR231W, strain MKK1, active compounds read low.
The mark [21] stands for this setting: S. cerevisiae deletion strains, locus YPL256C, strain CLN2, active compounds read low.

For the compound `c1ccc2cc(CC3=NCCN3)ccc2c1`, the normalized growth was 1.01 under setting [1]; 1 (S. cerevisiae deletion strains, locus YCL061C, strain MRC1 (second series), active compounds read low); 1.02 (S. cerevisiae deletion strains, locus YDR363W, strain ESC2, active compounds read low); 0.998 under setting [2]; 1.01 under setting [3]; 1 under setting [4]. The normalized growth was 1 (S. cerevisiae deletion strains, locus YNL128W, strain TEP1, active compounds read low); 0.982 under setting [5]; 1.01 under setting [6]; 1.02 under setting [7]; 1.01 under setting [8]; 1 under setting [9]. Besides, the normalized growth under setting [10] is 1.01 and the normalized growth under setting [11] is 0.996.

As to `Nc1nc(Cl)nc2c1ncn2[C@@H]1O[C@H](CO)[C@H](O)C1O` (some centres undefined), the normalized growth is, setting by setting: under setting [12], 1.01; under setting [1], 1.02; under setting [2], 0.991; under setting [3], 1.01; under setting [13], 1.01; under setting [4], 1. For the same compound, the normalized growth is 1.04 under setting [5]; 0.996 under setting [6]; 0.979 under setting [7]; 1 under setting [8]; 1.02 under setting [9].

Regarding `FC(F)(F)Oc1ccc(-c2noc(CSc3ccc(Br)cc3)n2)cc1`, the normalized growth under setting [12] was 1.02; the normalized growth (S. cerevisiae deletion strains, locus YBR229C, strain ROT2, active compounds read low) is 1.01; the normalized growth (S. cerevisiae deletion strains, locus YDL101C, strain DUN1, active compounds read low) is 0.967; the normalized growth (S. cerevisiae deletion strains, locus YDL134C, strain PPH21, active compounds read low) is 0.999; the normalized growth (S. cerevisiae deletion strains, locus YDR150W, strain NUM1, active compounds read low) is 1; the normalized growth (S. cerevisiae deletion strains, locus YEL061C, strain CIN8, active compounds read low) was 0.974. Moreover, the normalized growth was 1 under setting [3]; 0.69 (active) under setting [14]; 1.01 (S. cerevisiae deletion strains, locus YHR087W, strain rtc3, active compounds read low); 0.992 (S. cerevisiae deletion strains, locus YJR043C, strain POL32, active compounds read low); 0.978 (S. cerevisiae deletion strains, locus YJR075W, strain HOC1, active compounds read low); 0.989 (S. cerevisiae deletion strains, locus YKL190W, strain CNB1, active compounds read low). For the same compound, the normalized growth (S. cerevisiae deletion strains, locus YLR039C, strain RIC1, active compounds read low) is 1.05; the normalized growth (S. cerevisiae deletion strains, locus YLR058C, strain SHM2 (second series), active compounds read low) is 0.997; the normalized growth (S. cerevisiae deletion strains, locus YLR085C, strain ARP6, active compounds read low) was 0.905; the normalized growth (S. cerevisiae deletion strains, locus YLR262C, strain YPT6, active compounds read low) is 1; the normalized growth (S. cerevisiae deletion strains, locus YML094W, strain GIM5, active compounds read low) was 0.99; the normalized growth (S. cerevisiae deletion strains, locus YMR219W, strain ESC1, active compounds read low) was 1. The normalized growth by setting is: under setting [13], 0.997; under setting [4], 0.75; under setting [5], 1; (S. cerevisiae deletion strains, locus YNL298W, strain CLA4 (second series), active compounds read low) 0.969; (S. cerevisiae deletion strains, locus YNL322C, strain KRE1, active compounds read low) 0.996; (S. cerevisiae deletion strains, locus YNR030W, strain Alg12, active compounds read low) 0.958. Moreover, the normalized growth under setting [10] was 1.04; the normalized growth under setting [11] was 0.966; the normalized growth (S. cerevisiae deletion strains, locus YPR135W, strain CTF4, active compounds read low) was 1.1; the normalized growth (S. cerevisiae strains, strain wild type, active compounds read low) was 0.985.

`CC(=O)OCC1=C(C(=O)O)N2C(=O)[C@@H](N)C2SC1` (some centres undefined): the normalized growth under setting [14] was 1.06; the normalized growth under setting [15] was 1.07; the normalized growth under setting [16] was 1.07; the normalized growth under setting [17] is 0.976; the normalized growth under setting [18] was 1.05; the normalized growth under setting [19] is 0.983. For the same compound, the normalized growth was 1.07 under setting [20] and 1.07 under setting [21].

Regarding `C[C@H]1CC2C3CCC4=CC(=O)C=C[C@]4(C)[C@@]3(F)[C@@H](O)C[C@]2(C)[C@@]1(O)C(=O)COP(=O)(O)O` (some centres undefined), the normalized growth reads like this: under setting [14], 1.07; under setting [15], 1.08; under setting [16], 1.03; under setting [17], 0.971; under setting [18], 1.03; under setting [19], 0.983. Besides, the normalized growth reads like this: under setting [20], 1.08; under setting [21], 1.09.
